Source: PubChem BioAssay (Tox21)
Records with an inconclusive call do not appear. A call without a number means that no potency is given here. Calls of active or inactive are those of the source. Calls come from the whole dose curve; as a rule, active = well fitted inhibition curve with a large enough effect in the repeat runs; inconclusive = weak or mixed curves; inactive = flat fitted curve, though single readings scatter.

biological target: Voltage-gated inwardly rectifying potassium channel KCNH2 (Homo sapiens) (UniProt Q12809); experiment: Human Ether-a-go-go-Related Gene (hERG) channel small molecule antagonists: fluorescence cell-based qHTS assay (AID 1671200); details: hERG-U2OS cells, FluxOR thallium flux fluorescence; series mostly up to 76.8 µM; note: nearly all actives have a fitted effect of over 50% in size
Source text: National Center for Advancing Translational Sciences [NCATS]
U.S. Environmental Protection Agency [EPA]
National Institutes of Environmental Health Sciences [NIEHS]
National Toxicology Program [NTP]
U.S. Food and Drug Administration [FDA]
Mutations in the hERG channel cause Long QT (LQT) syndrome. LQT syndrome is a cardiac disorder which can cause ventricle arrhythmia and sudden death. Additionally, compounds which block the hERG channel can cause acquired LQT syndrome. Several FDA approved drugs have been removed from the market due to their hERG blocking activity. A cell-based hERG channel inhibition assay can be used to screen chemical compounds that inhibit hERG channel. This assay measures hERG channel activity using thallium ions as surrogate ions to measure potassium into the cells.
Tox21 Assay Protocol Summary:
hERG-U2OS cells were resuspended in culture medium and dispensed into 1536-well, black wall/clear-bottom plates at 1000cells/well/3uL using a Multidrop Combi dispenser (Thermo Fisher, Waltham, MA). After plates were incubated at 37 C overnight, 3 uL of Loading Buffer provided by FluxOR II Potassium Ion Channel Assay kit (Thermo, Carlsbad, CA) was added to each well. The assay plates were then incubated at room temperature in the dark for 1h. […] After the assay plates were incubated at room temperature for 10 min, 1 uL of Stimulus Buffer provided by FluxOR II Potassium Ion Channel Assay kit was added into each well and fluorescence intensity (480nm excitation/540nm emission) was continuously measured for 2 min at 1 second intervals using a Functional Drug Screening System (FDSS) 7000EX kinetic plate reader (Hamamatsu, Japan).

Voltage-gated inwardly rectifying potassium channel KCNH2 (Homo sapiens), sequence (Q12809 whole entry, looked up): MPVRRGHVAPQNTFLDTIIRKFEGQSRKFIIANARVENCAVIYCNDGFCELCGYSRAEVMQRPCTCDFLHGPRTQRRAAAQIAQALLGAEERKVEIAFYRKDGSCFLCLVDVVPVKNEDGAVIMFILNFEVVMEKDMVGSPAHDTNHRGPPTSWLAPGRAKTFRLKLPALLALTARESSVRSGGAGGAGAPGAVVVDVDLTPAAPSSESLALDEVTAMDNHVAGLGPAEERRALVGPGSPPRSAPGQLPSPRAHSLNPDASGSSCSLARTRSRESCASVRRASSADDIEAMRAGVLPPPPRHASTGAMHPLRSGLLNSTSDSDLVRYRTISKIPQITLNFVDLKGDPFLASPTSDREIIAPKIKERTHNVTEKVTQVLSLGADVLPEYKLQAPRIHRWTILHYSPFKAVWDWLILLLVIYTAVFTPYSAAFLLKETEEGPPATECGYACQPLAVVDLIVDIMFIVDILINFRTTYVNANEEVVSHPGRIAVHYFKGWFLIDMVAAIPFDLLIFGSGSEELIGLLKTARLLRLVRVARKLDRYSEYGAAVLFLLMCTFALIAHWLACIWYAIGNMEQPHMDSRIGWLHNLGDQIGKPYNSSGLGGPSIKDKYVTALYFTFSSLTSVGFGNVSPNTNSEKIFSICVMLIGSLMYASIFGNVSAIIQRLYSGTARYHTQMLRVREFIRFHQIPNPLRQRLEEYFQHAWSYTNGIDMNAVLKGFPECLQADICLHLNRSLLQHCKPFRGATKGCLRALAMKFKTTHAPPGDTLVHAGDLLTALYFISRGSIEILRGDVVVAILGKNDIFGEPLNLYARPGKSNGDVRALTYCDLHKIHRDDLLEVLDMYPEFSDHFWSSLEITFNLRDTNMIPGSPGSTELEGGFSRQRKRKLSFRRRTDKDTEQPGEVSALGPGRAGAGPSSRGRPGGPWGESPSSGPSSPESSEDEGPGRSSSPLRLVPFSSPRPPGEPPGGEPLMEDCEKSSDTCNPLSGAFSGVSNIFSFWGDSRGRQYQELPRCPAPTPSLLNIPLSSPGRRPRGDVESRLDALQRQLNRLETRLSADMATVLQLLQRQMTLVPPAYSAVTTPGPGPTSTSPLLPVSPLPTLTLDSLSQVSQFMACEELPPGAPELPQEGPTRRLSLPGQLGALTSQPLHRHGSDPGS

Compound | Potency | activity change, negative = inhibition
C=C1CC/C=C(\C)CC[C@@H]2[C@@H]1CC2(C)C | inactive | –
C[C@H](CCC(=O)O)[C@H]1CC[C@H]2[C@@H]3C(=O)C[C@@H]4CC(=O)CC[C@]4(C)[C@H]3CC(=O)[C@]12C | inactive | –
O=C(OCC1(COC(=O)c2cccnc2)CCCC(COC(=O)c2cccnc2)(COC(=O)c2cccnc2)C1O)c1cccnc1 | inactive | –
O=C(NCC(O)CO)c1c(I)c(C(=O)NCC(O)CO)c(I)c(N(CCO)C(=O)CO)c1I (stereo not given) | inactive | –
O=C(O)Cc1ccc(Cl)cc1Cl | inactive | –
Brc1ccc(-c2ccccc2)cc1 | inactive | –
CCCOC(OCCC)OCCC | inactive | –
COCCc1ccc(OCC2CO2)cc1 (stereo not given) | inactive | –
CC1=C(C(=O)O)N2C(=O)[C@@H](NC(=O)[C@H](N)c3ccc(O)cc3)[C@H]2SC1 | inactive | –
CCn1ccc(NS(=O)(=O)c2ccc(N)cc2)nc1=O | inactive | –
C=C(C)C(=O)OCCN(CC)CC | inactive | –
CCCCNC1CC(C)(C)NC(C)(C)C1 | inactive | –
COP(=O)(OC)OC(c1ccc(Cl)cc1)P(=O)(OC)OC (stereo not given) | inactive | –
C=C(C)C(=O)OCCOP(=O)(O)OCCOC(=O)C(=C)C | inactive | –
CC1=CCC(C(C)C)=CC1 | inactive | –
C=C(C)C(=O)OCc1ccccc1 | inactive | –
O=C(CCNNC(=O)c1ccncc1)NCc1ccccc1 | inactive | –
C[C@H](N)[C@H](O)c1cccc(O)c1 | inactive | –
COC(=O)C1CC(=O)C(C(=O)OC)CC1=O (stereo not given) | – | 0.39% [at 6.97 µM] (inactive)
N[C@@H](CCC(=O)N[C@@H](CS)C(=O)NCC(=O)O)C(=O)O | – | 7.2% [at 15.8 µM] (inactive)

Compound | Potency | activity change, negative = inhibition
Cc1ccccc1N=O | inactive | –
O=C(Nc1ccc(Cl)c(Cl)c1)C1CC1 | inactive | –
Cc1ccc(C=O)cc1C | inactive | –
CC(=O)Nc1cccc(C)c1 | inactive | –
COc1cc(NS(=O)(=O)c2ccc(N)cc2)nc(OC)n1 | inactive | –
N#Cc1ccc(C(=O)O)cc1 | inactive | –
CNS(=O)(=O)CCc1ccc2[nH]cc(C3CCN(C)CC3)c2c1 | inactive | –
CCC(C)NC(N)=O (stereo not given) | inactive | –
CC(C(=O)O)c1ccc2c(c1)CC(=O)c1ccccc1S2 (stereo not given) | inactive | –
O=C1c2ccccc2C(=O)N1CCl | inactive | –
CN(C)C(=O)CNC(=O)Cc1ccccc1 | inactive | –
CC(=O)c1ccc2c(c1)Cc1ccccc1-2 | inactive | –
CC(=O)Nc1ccc(S(=O)(=O)Cl)cc1 | inactive | –
COc1ccc(OC)c(Cl)c1 | inactive | –
ClCCCl | inactive | –
FC(F)(F)c1ccccc1-n1ccnc1 | inactive | –
Cc1cc2cc3c(C)cc(=O)oc3c(C)c2o1 | inactive | –
C[C@@H]1O[C@@H](O[C@@H]2[C@@H](O)[C@H](OCCc3ccc(O)c(O)c3)O[C@H](CO[C@@H]3O[C@H](CO)[C@@H](O)[C@H](O)[C@H]3O)[C@H]2OC(=O)/C=C/c2ccc(O)c(O)c2)[C@H](O)[C@H](O)[C@H]1O | inactive | –
CCCC/C=C\CCCCCCCCCC=O | inactive | –
CCCCCCCCCC(C)=O | inactive | –
